Screening results (PubChem BioAssay)
Shown is part of a subset that was picked to be rich in hits.
PNC assembly inh = inhibitors of perinucleolar compartment assembly; PC3M PTB-GFP, PNC prevalence imaging, 16 h; active compounds read low; activity change (PNC), negative = inhibition, % at 10 µM; hit rate 3.1% among 140,000; AID 2417;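 active = readout at or below -70, meaning at least 70% loss of cells showing the perinucleolar compartment, a nuclear body marking cancer cells; inconclusive = readout between -30 and a set limit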;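 note: plate controls were DMSO wells for no effect and camptothecin positive control wells for full effect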
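Read-out is percentage of cells bearing a perinucleolar compartment, from automated 20x imaging of fixed, Hoechst-stained PC3M PTB-GFP cells. Cells were seeded 4 h, then exposed 16 h to compound (23 nl of library stock) in duplicate plates.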
15-hLO-2 inh = inhibitors of human 15-lipoxygenase 2 (ALOX15B) | purified 15hLO-2, xylenol orange hydroperoxide absorbance | O15296 | Potency, µM (top dose mostly 57.1 µM), for inactives: top-dose activity change, negative = inhibition, actives largely listed as inhibitors | AID 881 | hit rate 0.56% among 110,000; note: potency is the fitted concentration of half-maximal effect; nearly all actives have a fitted effect of over 60% in size
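Purified human 15hLO-2 (50 nM final) preincubated with compounds 15 min at room temperature in 25 mM Hepes pH 7.5, 0.01% Triton X-100, then 45 uM arachidonic acid added for 90 min; hydroperoxide detected via ferrous/xylenol orange, 573/405 nm absorbance ratio.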
IMPase cell inh = membrane-permeable compound that blocks inositol monophosphatase; P97697; CHO-M1 cells, IP1 accumulation, HTRF TR-FRET ratio; inhibition (IP1 accumulation), % at 46.1 µM; 120,000 tested, under 10 active; AID 901; active = well fitted curve in the direction sought with a large enough effect in the signal ratio, not every such curve was filed as active; inconclusive = small, poorly fitted or top-dose-only effect, or a change in a side signal; inactive = no such curve, though single readings can be large or run the other way; the % refers to the signal ratio;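 note: cells stimulated with carbachol in lithium chloride buffer; plate controls were DMSO basal wells for no effect and reference inhibitor wells for full effect; higher means more IMPase inhibition seen as more IP1 and lower FRET ratio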
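Elevated IP1 in lysates lowers TR-FRET signal (665/620 ratio and 620 channel reported). Cells were CHO-M1, given carbachol (50 uM as added) plus 50mM LiCl, pH 7.4, 30 min, 37C; compounds titrated up to 46 uM; AC50 by Hill equation.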
12-hLO inh = blocks human 12-lipoxygenase activity | P18054 | purified 12-hLO, xylenol orange hydroperoxide absorbance | Potency, µM (doses to about 57.1 µM), for inactives: at the highest dose activity change, negative = inhibition, actives largely listed as inhibitors | hit rate 0.12% among 150,000 | AID 1452; note: potency is the fitted concentration of half-maximal effect; nearly all actives have a fitted effect of over 55% in size
Target sequence (P18054 whole entry, looked up): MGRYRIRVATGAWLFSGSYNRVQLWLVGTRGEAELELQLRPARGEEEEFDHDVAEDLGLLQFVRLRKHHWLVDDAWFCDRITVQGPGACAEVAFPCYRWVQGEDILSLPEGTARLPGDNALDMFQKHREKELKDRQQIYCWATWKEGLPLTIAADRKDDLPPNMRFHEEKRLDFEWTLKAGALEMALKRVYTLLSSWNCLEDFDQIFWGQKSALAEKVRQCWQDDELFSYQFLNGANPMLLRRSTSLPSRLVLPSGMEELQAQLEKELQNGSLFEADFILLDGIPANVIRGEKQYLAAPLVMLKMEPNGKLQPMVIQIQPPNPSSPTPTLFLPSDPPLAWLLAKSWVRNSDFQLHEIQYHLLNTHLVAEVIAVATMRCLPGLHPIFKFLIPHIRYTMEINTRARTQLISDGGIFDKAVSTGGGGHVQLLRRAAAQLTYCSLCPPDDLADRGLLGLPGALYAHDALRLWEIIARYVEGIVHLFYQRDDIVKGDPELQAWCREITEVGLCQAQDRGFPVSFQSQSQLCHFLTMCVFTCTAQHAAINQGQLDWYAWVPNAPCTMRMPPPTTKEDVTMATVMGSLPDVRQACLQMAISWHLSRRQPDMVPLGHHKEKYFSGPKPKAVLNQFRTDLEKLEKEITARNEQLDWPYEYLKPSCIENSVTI
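Purified human 12hLO (150 nM), preincubated 15 min with compound, then 40 uM arachidonic acid for 30 min, room temperature, Hepes pH 7.0 with 0.01% Triton X-100. Hydroperoxide detected by ferrous iron/xylenol orange; 573/405 nm absorbance ratio gives reaction progress.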
IMPase Li cell = IMPase inhibition in cells with lithium potentiation. CHO-M1 cells, IP1 TR-FRET (IP-One), carbachol + lithium. Potency, µM (series often up to 59.4 µM), without a hit: top-dose activity, negative = IMPase inhibition, hits mostly inhibitors. hit rate 0.35% among 210,000;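 note: IP1 builds up when IMPase is blocked and the TR-FRET signal falls; potency is the fitted concentration of half-maximal effect; plate controls were basal vehicle for no effect and high inhibitor control for full effect; nearly all actives have a fitted effect of over 50% in size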
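Test compounds were applied to CHO-M1 cells previously cultured for 16–30 h at 2000 per well. A small lithium amount accompanied them; after 30 min at 37C, IP1 was quantified by TR-FRET.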
An asterisk follows results filed as active; u = inconclusive; x = no result given; [ ] = remark or other dose. Unless noted, calls come from the whole dose curve; as a rule, active = well fitted curve in the direction sought with a large enough effect; inconclusive = small, poorly fitted or top-dose-only effect, or another doubt; inactive = no such curve, though single readings can be large; an effect the other way counts as inactive or inconclusive. Unless noted, % is set by controls: 0 for no effect and ±100 for the full control effect.

SMILES	PNC assembly inh	15-hLO-2 inh	IMPase cell inh	12-hLO inh	IMPase Li cell
CC(C)c1nc(SCC(=O)N2CCOCC2)c2c(=O)n(C)c(=O)n(C)c2n1	-106*	-3%	-1	4%	2%[38.3 µM]
CC(=O)NC1=NN(C(C)=O)C(c2ccccc2)S1 (stereo not given)	x	x	x	x	-4%
C=CCN(CC=C)S(=O)(=O)c1ccc(NC(=O)COc2ccccc2OC)cc1	-88*	x	13	-3%	7%
COc1ccc(CCNC(=O)CN(c2ccc(OC)c(OC)c2)S(C)(=O)=O)cc1	-139*	-3%	0	5%	11%[38.3 µM]
CC(=O)c1cnc2cc(-c3ccc(C)cc3)nn2c1C	-100*	x	0	1%	-2%
C=CC(=O)OCCCCCCOC(=O)C=C	x	3%	x	1%	-5%
CCCCCN1C(C(=O)c2ccccc2)=C(NC(=O)c2ccc(OC)cc2)c2ccccc2S1(=O)=O	x	x	2	x	x
COc1ccc(-c2nc3cnc(OC)nc3n(-c3ccccc3)c2=O)cc1	x	-13%	x	x	6%
CC(C)c1c(O)nc(SCCN(C)C)[nH]c1=O	-87*	5%	5	-2%	1%[38.3 µM]
CCNc1ncc2nc(-c3ccc(OC)cc3)c(=O)n(CCc3ccccc3)c2n1	x	-7%	x	x	11µM*
CCC(Sc1nc2ccccc2[nH]1)C(=O)Nc1cc(C)on1 (stereo not given)	14	-9%	u	-2%	33%[38.3 µM]
CN(Cc1ccco1)c1ncnc2ccc(-c3ccccc3C#N)cc12	x	-8%	x	x	17%
CC(C)c1nc(SCC(=O)N2CCN(c3ccccc3)CC2)c2c(=O)n(C)c(=O)n(C)c2n1	u	-14%	-2	-3%	31%[38.3 µM]
C/C(=C\C(=O)C(F)(F)F)Nc1cc(C)cc(C)c1	-85*	5%	5	9%	-4%
COc1ccc(C(=O)N2CCC(C(=O)Nc3ccccc3Cl)CC2)cc1	x	x	-3	x	x
CCCNS(=O)(=O)c1ccc(OCC(=O)N2CCOCC2)cc1	-100*	x	3	8%	-1%
O=c1[nH]ncn1-c1cccc(C(F)(F)F)c1	-106*	x	-1	7%	-10%[38.3 µM]
COc1ccc(CC(=O)Nc2cc(C)on2)cc1OC	u	-1%	6	1%	14%[38.3 µM]
CC(NC(=O)Nc1ccccc1)C(c1cccs1)N1CCOCC1 (stereo not given)	-122*	x	13	0%	8%
COc1ccc(C2C(C(=O)c3ccco3)=C(O)C(=O)N2CC2CCCO2)cc1 (stereo not given)	x	x	x	x	11%
O=C1CN(CC(=O)N2CCOCC2)c2ccccc2O1	-118*	8%	11	u	50%[38.3 µM]
Cc1ccc(C)c(NS(=O)(=O)c2ccc(OCC(=O)NCc3ccco3)cc2)c1	-90*	8%[2.29 µM]	0	2%	11%[38.3 µM]
CC1=C(C(=O)c2ccccc2)C(c2cn(-c3ccccc3)nc2-c2ccc(Cl)cc2)NC(=S)N1 (stereo not given)	-17	7.9µM*	5	16µM*	x
CCOCCCNC(=O)C(C)NS(=O)(=O)c1ccc(C)cc1 (stereo not given)	-90*	-8%	-9	7%	-2%[38.3 µM]
COC(=O)CCc1c(C)nc(N)[nH]c1=O	-112*	-1%	-1	8%	18%[38.3 µM]
SMILES	PNC assembly inh	15-hLO-2 inh	IMPase cell inh	12-hLO inh	IMPase Li cell
O=C(CNC(=O)c1ccco1)OC(C(=O)c1ccccc1)c1ccccc1 (stereo not given)	-1	x	11	0%	1%[38.3 µM]
CC1CCCN(C(=O)C2CCN(CC3CC=CCC3)CC2)C1 (stereo not given)	-100*	-4%	6	-6%	-17%[38.3 µM]
CCCOc1ccc(/C=C/C(=O)Nc2sc3c(c2C(=O)OCC)CCC(C)C3)cc1OC (stereo not given)	x	x	-9	x	x
COc1cc(OC)cc(C(=O)Nc2nnc(NC(=S)Nc3ccccc3)s2)c1	-100*	x	x	-4%	5%
CC(=O)N1C(=O)C2(C(C#N)=C(N)Oc3cc(C)oc(=O)c32)c2ccccc21 (stereo not given)	-115*	0%	15	-3%	20%[38.3 µM]
CC[C@]1(O)C[C@@H]2CN(CCc3c([nH]c4ccccc34)[C@@](C(=O)OC)(c3cc4c(cc3OC)N(C)C3[C@]45CCN4CC=C[C@](CC)(C45)[C@@H](OC(C)=O)[C@]3(O)C(=O)OC)C2)C1 (stereo not given in full)	x	x	x	x	-17%
Cc1ccc(-n2c(SCCC(C)C)nc3sc4c(c3c2=O)CC(C)(C)OC4)cc1	x	x	-6	x	x
COc1ccc(CCn2c(N3CCN(C)CC3)nc3c2c(=O)[nH]c(=O)n3C)cc1	-3	-5%	1	0%	16%[38.3 µM]
CN1CCN(S(=O)(=O)c2ccc3c4c(cccc24)C(=O)N3)CC1	-91*	2%	2	1%	-17%[38.3 µM]
Nc1nc(=O)c2[nH]cnc2n1O	x	-5%[11.4 µM]	x	1%[11.4 µM]	-14%
Cc1ccc(-n2c(C)cn(C(=O)c3ccccc3)c2=S)cc1	u	x	u	-1%	17%
COc1cccc(C(=O)CC2c3c(c(Br)c4c(c3OC)OCO4)CCN2C)c1 (stereo not given)	x	x	x	x	6%
Cc1cc(C)nc(/N=C(/NC(=O)Nc2ccc(Cl)c(Cl)c2)Nc2cccc(Cl)c2)n1	-113*	x	8	-2%	-11%
Cn1c2ccccc2c2ncn(CCN3CCOCC3)c(=O)c21	-87*	-2%	8	-1%	x
CCOC(=O)Cc1csc(NC(=O)NC2(C(F)(F)F)Oc3ccc(Cl)cc3O2)n1 (stereo not given)	u	u	-2	-25%	12%[38.3 µM]
C=C(C(C)=O)C(O)c1ccc(C(F)(F)F)cc1 (stereo not given)	x	x	x	x	9%
Cc1ccc(N2CCN(Cc3nnc(-c4ccccc4F)o3)CC2)c(C)c1	x	x	10	x	x
Cc1c(OCc2ccccc2)c(=O)ccn1Cc1ccc(Cl)cc1	18	45%	5	-3%	8%[38.3 µM]
CCOC(=O)CCn1c(=O)c2c(nc(Br)n2Cc2ccccc2)n(C)c1=O	24	-7%	-5	-7%	26%[38.3 µM]
Cc1ccc2c(c1C)NC(=O)CC2c1ccc(Cl)cc1Cl (stereo not given)	x	x	-1	x	x
CCc1cc2cc3c(cc2nc1SCC(=O)Nc1nccs1)OCO3	60	x	u	0%	13µM*
CCOC(=O)c1cccc(NC(=O)CSc2nc3ccccc3c(=O)n2CC)c1	-94*	-6%	-23	1%	3%
CC(=O)NC1C(=O)N=C(SCC(=O)Nc2c(C)cccc2C)NC1=O (stereo not given)	x	x	x	x	5%
CCOC(=O)c1ccc(NC(=O)CN2C(=O)CSC2=O)cc1	-90*	0%	-1	3%	-11%[38.3 µM]
Cc1cc2nc(-c3ccc(SCC(=O)N4CCOCC4)nc3)[nH]c2cc1C	-89*	6%	-2	2%	u
